LAP4 TOR yeast: yeast TOR pathway LAP4-GFP modulation | GFP response vs DMSO, % at 10 µM | AID 2023 | 0.34% of 320,000 active | S. cerevisiae LAP4-GFP multiplex, flow cytometry GFP, 3 h; median GFP as percent of DMSO wells;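 active = GFP response vs DMSO above a set limit, about the screen mean plus 3 SD, cut at about 150% in these data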
RPL19A-GFP yeast: alters RPL19A-GFP fluorescence in TOR pathway yeast screen; S. cerevisiae RPL19A-GFP strain, flow cytometry, 3 h; active compounds read low; percent response vs DMSO, % at 10 µM; 0.3% of 330,000 active; AID 2025;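 active = percent response vs DMSO below 50%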;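 note: median channel GFP fluorescence of the barcoded RPL19A-GFP strain; lower means less RPL19A-GFP as with rapamycin TOR inhibition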
CIT2-GFP yeast: alters CIT2-GFP fluorescence in TOR pathway yeast screen | S. cerevisiae CIT2-GFP strain, flow cytometry, 3 h; 100 means same as DMSO wells | GFP response vs DMSO, % at 10 µM | 0.065% of 320,000 active;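 active = GFP response relative to DMSO above a set limit, near the screen mean plus 3 SD, cut at about 150% in these data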;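 note: ratio of well median GFP fluorescence to mean of DMSO wells on the plate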
AGP1 TOR yeast: yeast TOR pathway AGP1-GFP modulation | S. cerevisiae AGP1-GFP multiplex flow cytometry, 3 h; GFP as percent of DMSO wells | GFP response vs DMSO, % at 10 µM | 0.02% of 320,000 active | AID 2066;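 active = GFP response relative to DMSO above a set limit, near screen average plus 3 SD, cut at about 150% in these data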;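 note: median GFP channel fluorescence of the gated AGP1 strain per well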
MEP2-GFP yeast: modulators of TOR pathway MEP2-GFP in S. cerevisiae. GFP response vs DMSO, % at 10 µM. 0.51% of 330,000 active. S. cerevisiae MEP2-GFP strain, flow cytometry GFP, 3 h; 100% = DMSO control level. AID 2016;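 active = GFP response versus DMSO above a set limit, roughly screen mean plus 3 SD, cut at about 180% in these data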;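 note: median GFP fluorescence of the barcode-gated MEP2-GFP cells per well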
LAP4 cherry2: yeast LAP4-GFP modulation, second cherry pick. AID 2621. S. cerevisiae LAP4-GFP strain, flow cytometry GFP, 3 h. GFP response vs DMSO, % at 10 µM. shares compounds with LAP4 TOR yeast. 20% of 590 active;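 active = GFP signal as percent of the solvent control above about 150%, meaning raised reporter expression, limit read from the data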
MEP2 cherry2: reconfirmed MEP2-GFP TOR pathway modulator in yeast; 10% of 590 active; S. cerevisiae MEP2-GFP strain, flow cytometry GFP, 3 h; shares compounds with LAP4 TOR yeast; GFP response vs DMSO, % at 10 µM; AID 2622;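 active = GFP signal above 150% of the solvent control wells, that is a rise of more than half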;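 note: median channel GFP fluorescence of all gated yeast cells per well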
RPL19A-GFP pick2: reconfirmed modulator of RPL19A-GFP TOR reporter in yeast; 3% of 590 active; S. cerevisiae RPL19A-GFP strain, flow cytometry GFP, 3 h; active compounds read low; 100% means same as DMSO wells; shares compounds with LAP4 TOR yeast; GFP response vs DMSO, % at 10 µM;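 active = under 65% GFP response relative to DMSO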;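 note: median GFP channel fluorescence per well over the all cells gate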
CIT2-GFP pick2: reconfirmed modulator of CIT2-GFP TOR reporter in yeast; shares compounds with LAP4 TOR yeast; GFP response vs DMSO, % at 10 µM; S. cerevisiae CIT2-GFP strain, flow cytometry GFP, 3 h; DMSO control wells read 100%; 8% of 590 active;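 active = GFP response vs DMSO above about 150%, limit read from the data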;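 note: median green fluorescence per well over all gated yeast cells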
AGP1-GFP pick2: yeast AGP1-GFP TOR reporter modulation, second cherry pick; AID 2643; shares compounds with LAP4 TOR yeast; S. cerevisiae AGP1-GFP strain, flow cytometry GFP, 3 h; 590 tested, under 10 active; percent response vs DMSO, % at 10 µM;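 active = over 150 percent of DMSO response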;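 note: median GFP channel fluorescence over all cells without mother daughter split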
s288c autofluor: compound is autofluorescent in yeast s288c cells; shares compounds with LAP4 TOR yeast; S. cerevisiae s288c, 520 nm autofluorescence, flow cytometry, 3 h; active compounds read high; zero means same as solvent-only cells; fluorescence change (kMESF span) at 33 µM; 610 tested, under 10 active; AID 2757;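 active = fluorescence span over the dose series, or activity score, above about 33, limit read from the data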
s288c autofl DR: counter-screen for autofluorescence of TOR hits in yeast s288c; shares compounds with LAP4 TOR yeast; S. cerevisiae s288c parental, compound autofluorescence, flow cytometry, 3 h; fluorescence change (span) at 33 µM; 110 tested, under 10 active; AID 488829;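 active = fluorescence change span, or the activity score built from it, above 25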
TORC1 bypass: stops wildtype yeast growth while TORC1 bypass cells still grow; S. cerevisiae BY4741 spot growth rating, 48-72 h; active compounds read low; 120 tested, under 10 active; growth rating (0-3) at 30 µM; AID 504456; shares compounds with LAP4 TOR yeast;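 active = growth rating at most 1 for wild type yeast while the TORC1 bypass strain still grows fully, rated 3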
Numbers stand for hits; – = inactive; · = no result shown; + = active, no number; [ ] = another dose, or the depositor's remark. This is a sample that favours compounds with a hit; in the whole collection about 0.93% have one here.

SMILES	LAP4 TOR yeast	RPL19A-GFP yeast	CIT2-GFP yeast	AGP1 TOR yeast	MEP2-GFP yeast	LAP4 cherry2	MEP2 cherry2	RPL19A-GFP pick2	CIT2-GFP pick2	AGP1-GFP pick2	s288c autofluor	others
O=C(Nc1ccc(Nc2ccccc2)cc1)c1ccc(Cl)cc1	–	–	–	–	–	·	·	·	·	·	·
O=C1C(Cl)=C(N2CCN(Cc3ccccc3)CC2)C(=O)N1c1ccccc1	–	–	–	–	–	·	·	·	·	·	–
CCc1cccc2sc(N3CCN(C(=O)c4ccc([N+](=O)[O-])o4)CC3)nc12	–	31.9	–	–	–	·	·	·	·	·	–
COc1cc(NC(=O)c2ccc(C)cc2)ccc1NC(=O)c1cc2ccccc2o1	–	–	–	–	–	·	·	·	·	·	–
C[C@H]1CN=C(N(C)C)N1CC1CCC(C(C)(C)C)CC1 (stereo partly drawn)	–	–	–	–	–	·	·	·	·	·	·
COC(=O)N/N=C/c1ccc(OS(=O)(=O)c2ccc(C)cc2)c(OC)c1	–	–	–	–	–	·	·	·	·	·	·
CC1=CC(=O)c2c(O)ccc(O)c2C1=O	195.1	–	–	–	–	196.2	276.2	–	–	–	·
O=[N+]([O-])c1cc([N+](=O)[O-])c2cccnc2c1Oc1ccccc1O	–	–	–	–	–	·	·	·	·	·	·
COc1cccc(/C=C/C(=O)c2c(O)cc(C)oc2=O)c1O	243	–	–	–	–	·	·	·	·	·	–
COc1ccc(C(=O)OCc2c(-c3ccccc3)ncc3ccccc23)cc1	151	–	–	–	–	–	–	–	–	–	·
CNc1nc(N)c([N+](=O)[O-])c(Nc2ccccc2OC)n1	–	–	–	–	–	·	·	·	·	·	·	s288c autofl DR=–;TORC1 bypass=–
CCC(C)NC(=O)CS(=O)Cc1nc(-c2cccc(C)c2)oc1C (stereo not drawn)	156	–	–	–	–	–	–	–	–	–	·
O=C1OC(c2ccc(F)cc2)=C/C1=C\c1ccc([N+](=O)[O-])o1	291[may fluoresce green]	–	217[may fluoresce green]	–	647[may fluoresce green]	667	+	–	991	174	·
O=C1CCCN2N=C(SCC(=O)N3CCCCC3)SC2=N1	–	–	–	–	–	–	–	–	–	–	·
Cc1cc(-c2csc(NC(=O)c3ccc(=O)[nH]c3)n2)c(C)n1Cc1ccco1	152	–	–	–	–	–	–	–	–	–	·
CCOC(=O)C1=C(O)c2ccccc2C(=O)/C1=C\c1ccc(C)cc1	186	–	–	–	–	187	221	–	162	–	41
CC(C)N(C(=O)COC(=O)c1ccc(Cl)c(S(N)(=O)=O)c1)C(C)C	174.2	–	–	–	–	–	–	–	–	–	·
Oc1c(Br)cc(Br)cc1C=Nc1ccc2[nH]ncc2c1	184	–	–	–	–	·	·	·	·	·	–
COc1cc(NC(=O)c2cccc(C)c2)ccc1NC(=O)c1cc2ccccc2o1	–	–	–	–	–	·	·	·	·	·	–
COC(=O)[C@]1(C)N[C@H](CN(C)S(=O)(=O)c2ccc(OC(F)(F)F)cc2)[C@@H]2C(=O)N(C)C(=O)[C@@H]21	–	–	–	–	–	·	·	·	·	·	·
NC(=O)C1CCN(c2oc(/C=C/c3ccc(F)cc3)nc2S(=O)(=O)c2ccccc2)CC1	–	–	–	–	–	·	·	·	·	·	·
Cc1[nH]n(-c2ncc(-c3ccccc3)s2)c(=O)c1C(c1ccc(Cl)cc1)C(C#N)C#N (stereo not drawn)	155	–	–	–	–	·	·	·	·	·	–
Oc1c(C(Nc2cccc(C(F)(F)F)c2)c2ccncc2)ccc2cccnc12 (stereo not drawn)	170	–	–	–	–	·	·	·	·	·	–
CC(=O)NC(c1ccccc1)c1cc(Cl)c2cccnc2c1O (stereo not drawn)	–	–	–	–	–	·	·	·	·	·	·
Cc1cc(NC(=O)c2cccs2)ncc1NC(=O)C(C)(C)C	–	–	–	–	–	·	·	·	·	·	·
SMILES	LAP4 TOR yeast	RPL19A-GFP yeast	CIT2-GFP yeast	AGP1 TOR yeast	MEP2-GFP yeast	LAP4 cherry2	MEP2 cherry2	RPL19A-GFP pick2	CIT2-GFP pick2	AGP1-GFP pick2	s288c autofluor	others
Cc1cc(NC(=O)COc2ccc3ccccc3c2)no1	–	–	–	–	–	·	·	·	·	·	·
Cc1cc(/C=C2/SC(=S)N(c3cccc(Cl)c3)C2=O)c(C)n1-c1cccnc1	154	–	–	–	–	·	·	·	·	·	–
CCOc1cc(/C=C2\NC(=S)N(c3c(C)n(C)n(-c4ccccc4)c3=O)C2=O)ccc1O	–	–	–	–	–	·	·	·	·	·	·
Cc1cc(C)nc(N/N=C/c2sccc2C)n1	–	–	–	–	–	·	·	·	·	·	·
Cc1cccc(NC(=O)COC(=O)Cc2cccs2)c1C	–	–	–	–	–	·	·	·	·	·	·
CSc1nc(-c2ccc(C)cc2)nc(N)c1C#N	–	–	–	–	–	·	·	·	·	·	·
O=c1[nH]c(NCc2ccccc2)nc2c1CCC2	–	–	–	–	–	·	·	·	·	·	·
CC(=O)NN1C(=O)/C(=C\c2ccc(Br)o2)SC1=S	–	–	–	–	–	·	·	·	·	·	·
COC(=O)CCS(=O)(=O)c1nc(-c2ccccc2)cc(C(F)(F)F)n1	155.7	–	–	–	183.4	·	·	·	·	·	–	s288c autofl DR=–;TORC1 bypass=–
CC(C)(C)c1ccc(C(=O)OCc2c(-c3ccccc3)ncc3ccccc23)cc1	–	–	–	–	–	·	·	·	·	·	·
NC(=O)C1CCN(C(=O)c2cc(Cl)c3c(c2)OCCO3)CC1	183	–	–	–	–	–	–	–	–	–	·
COc1cc(NC(=O)c2ccc(Br)cc2)ccc1NC(=O)c1cc2ccccc2o1	–	–	–	–	–	·	·	·	·	·	·
CN(Cc1cccs1)C(=O)COc1cccc2c1OC(C)(C)C2	–	–	–	–	–	·	·	·	·	·	·
O=C(O)c1ccn2c(C(=O)c3ccccc3)c(-c3ccccc3)cc2c1	156.1	–	–	–	–	·	·	·	·	·	–
O=C(CSc1ccccc1)Nc1nnc(C2CC2)s1	–	–	–	–	–	·	·	·	·	·	·
O=[N+]([O-])c1ccc(Cl)c2cccnc12	–	–	–	–	–	·	·	·	·	·	·
Oc1ccc(F)c2cccnc12	–	–	–	–	–	·	·	·	·	·	·
